We go through 33 molecules from PubChem BioAssay (EPA / NIEHS).

Values joined by “and” are separate entries in the source; they are usually repeats but may differ in a detail not shown here. Equal entries are not always repeated. Records with an inconclusive call do not appear. The source holds several records for some structures; these can differ, active in one and inactive in another. Active and inactive are the calls of the source. The calls were made as follows: active = hit-call score of the fitted dose curve at least 0.9, where 1 is the maximum; inconclusive = response in the unintended direction; inactive = score below 0.9.

Chain of Nuclear receptor subfamily 1 group I member 2 (Homo sapiens) (O75469 whole entry, looked up): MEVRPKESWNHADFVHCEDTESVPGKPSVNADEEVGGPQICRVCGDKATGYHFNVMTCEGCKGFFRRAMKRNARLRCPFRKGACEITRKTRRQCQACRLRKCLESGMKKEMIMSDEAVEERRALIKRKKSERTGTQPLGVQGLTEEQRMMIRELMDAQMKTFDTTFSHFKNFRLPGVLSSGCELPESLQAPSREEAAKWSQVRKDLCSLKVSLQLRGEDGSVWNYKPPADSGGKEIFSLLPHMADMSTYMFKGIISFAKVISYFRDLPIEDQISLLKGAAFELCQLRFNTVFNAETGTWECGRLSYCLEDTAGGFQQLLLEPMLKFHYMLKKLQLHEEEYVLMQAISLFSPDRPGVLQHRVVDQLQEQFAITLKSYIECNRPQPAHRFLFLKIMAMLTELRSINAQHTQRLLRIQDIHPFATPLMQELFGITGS

This assay has as its target Nuclear receptor subfamily 1 group I member 2 (Homo sapiens) (UniProt O75469). Briefly: ATG_PXR_TRANS: Attagene TRANS-FACTORIAL HepG2 Assay for human Pregnane X Receptor (PXR) (AID 2283008). The protocol: ATG_TRANS is a cell-based, multiplexed-readout assay that uses HepG2, a human liver cell line, with measurements taken at 24 hours after chemical dosing in a 24-well plate.ATG_PXR_TRANS is one of 30 assay component(s) measured or calculated from the ATG_TRANS assay. It is designed to make measurements of mRNA induction, a form of inducible reporter, as detected with fluorescence intensity signals by Reverse transcription polymerase chain reaction (RT-PCR) and Capillary electrophoresis technology.Data from the assay component ATG_PXR_TRANS was analyzed into 1 assay endpoint. This assay endpoint, ATG_PXR_TRANS, was analyzed in the positive analysis fitting direction relative to DMSO as the negative control and baseline of activity. Using a type of inducible reporter, measures of mRNA for gain-of-signal activity can be used to understand the reporter gene at the transcription factor-level as they relate to the gene NR1I2. Furthermore, this assay endpoint can be referred to as a primary readout, because this assay has produced multiple assay endpoints where this one serves a reporter gene function. To generalize the intended target to other relatable targets, this assay endpoint is annotated to the nuclear receptor intended target family, where the subfamily is non-steroidal.
Human liver HepG2 cells are transiently transfected with multiple reporter transcription units (MRTUs) in 6-well plates using FuGene 6 reagent (Roche; 3 ml FuGene/1 mg DNA). The MRTU constructs are regulated by a cis-regulating element (promoter). […] A major difference between the CIS and TRANS system is that in CIS activities of endogenous TFs are measured, whereas the TRANS assay evaluates changes in activities of exogenous, chimeric NR-Gal4 proteins. […] At the end of 24 hour incubation, total RNA was isolated using TriZol reagent (Invitrogen). The isolated RNA is then reverse-transcribed using oligo(dT) primer and Mo-MLV reverse transcriptase (Invitrogen) with DNAse I (Ambion) treatment for 30 min. The one-tenth of the produced cDNA was amplified by PCR using Taq DNA polymerase (Invitrogen) and two reporter sequence-specific primers. The PCR products were fluorescently labeled by primer extension with 6-arboxyfluorescein (6-FAM) 5'-labeled reporter sequence-specific primer (2 min at 95 C, 20 s at 68 C and 10 min at 72 C) and these products were digested with 5U of HpaI (New England Biolabs) for 2h at 37 C. The fragments were purified using Qiaquick PCR columns (Qiagen), analyzed on an ABI 3130xL genetic analyzer (Applied Biosystems) with peak positions identified by using a set of X-rhodamine (ROX)-labeled MapMarker1000 molecular weight standards (BioVentures). The raw capillary electrophoresis data was processed using Attagraph software (Attagene).
Consider `CCc1ccc(CCOc2ccc(CC3SC(=O)NC3=O)cc2)nc1` (stereo not given), for which the molecule was classed as inactive and the AC50 is 3.89 µM (active).
Take `O=C(/C=C/c1ccc(O)cc1)CC(=O)/C=C/c1ccc(O)cc1`: the result was inactive.
In the case of `CCCCC[C@H](O)CC(=O)CCc1ccc(O)c(OC)c1`, the concentration at half-maximal activity (AC50) is 27.6 µM (active).
`Cc1cc(CCN2CCN(c3nsc4ccccc34)CC2)cc2c1NC(=O)CC2(C)C`: the AC50 was 0.742 µM (active).
Turning to `Cc1ccc(S(=O)(=O)O)c(C)c1`, the call was inactive.
For the molecule `O=C(O)Cc1cc(I)c(Oc2cc(I)c(O)c(I)c2)c(I)c1`, the call was inactive and the half-maximal activity concentration (AC50) is 13 µM (active).
For `CCCOC(=O)c1ccc(O)cc1`, in that order: “inactive” and 100 µM (active).
Take `O=C1OC2(c3ccccc31)c1cc(Br)c(O)c(Br)c1Oc1c2cc(Br)c(O)c1Br`: the half-maximal activity concentration (AC50) is 8.91 µM (active) and the call was inactive.
As to `Cc1oc(-c2ccccc2)nc1CCOc1ccc(C[C@H](Nc2ccccc2C(=O)c2ccccc2)C(=O)O)cc1`, the half-maximal activity concentration (AC50) is 9.25 µM (active).
In the case of `OC1CCC(C2CCCCC2)CC1` (stereo not given), the molecule was classed as inactive and the AC50 was 23.9 µM (active).
With `CCN(CC)CCNc1ccc(CNC=O)c2sc3ccc(OC)cc3c(=O)c12`, the half-maximal activity concentration (AC50) was 0.228 µM (active).
Still for that read-out and setting: the figure for `CC(C)(C)c1cccc(C(C)(C)C)c1O` is 60.2 µM (active); for `CCCCCCCCCCCCCCCS(=O)(=O)Oc1ccccc1` it is 1.21 µM (active).
Consider `CC#C[C@]1(O)CC[C@H]2[C@@H]3CCC4=CC(=O)CCC4=C3[C@@H](c3ccc(N(C)C)cc3)C[C@@]21C`, for which the molecule was called inactive; the half-maximal activity concentration (AC50) is 777 nM (active) and 356 nM (active) and 928 nM (active).
On to `CCC(C)(C)C1CCC(O)CC1` (stereo not given), for which the molecule was called inactive.
On the same count and under the same terms, the entry for `c1ccc2c(c1)Cc1ccccc1-2` is “inactive”; for `N#C[C@@H]1CC(F)(F)CN1C(=O)CNC1CC2CCC(C1)N2c1ncccn1` (stereo not given in full) it is “inactive”; for `CCCOc1sc(C(=O)N2CCC(c3cc(CN)ccc3F)CC2)c(C)c1Br` it is “inactive”.
With `COc1cc(CCC(=O)CC(=O)CCc2ccc(O)c(OC)c2)ccc1O`, the AC50 was 5.26 µM (active).
Consider `Oc1cc2ccccc2c2ccccc12`, for which the molecule was called inactive.
Same read-out and setting: next, `CC(C)(C)c1cc(C(C)(C)C)c(O)c(C(C)(C)C)c1`: “inactive”.
As to `CCC(=C(c1ccc(O)cc1)c1ccc(OCCN(C)C)cc1)c1ccccc1`, the concentration at half-maximal activity (AC50) is 3.28 µM (active) [middle of 4 runs].
Same read-out and setting: next, `CC(=O)NC1(c2cccc(F)c2)CCN(CC[C@@]2(c3ccc(Cl)c(Cl)c3)CN(c3ccccc3)C(=O)CO2)CC1`: 8.59 µM (active).
Regarding `CC1=C(/C=C/C(C)=C/C=C/C(C)=C/C(=O)O)C(C)(C)CCC1`, the AC50 was 19.8 µM (active) and the molecule was classed as inactive.
Turning to `CCCCC(CC)COC(=O)CCCCC(=O)OCC(CC)CCCC` (stereo not given), the outcome was inactive.
`CCCCCCCCCCCCN1CCCC1=O`: the AC50 was 9.09 µM (active).
In the case of `CCCCCCCCC(=O)O`, the outcome was inactive.
Take `CC(=O)CC(C)(C)O`: the call was inactive.
Consider `OCCC(F)(F)C(F)(F)C(F)(F)C(F)(F)C(F)(F)C(F)(F)C(F)(F)C(F)(F)F`, for which the outcome was inactive.
The same measure, in the same setting: the entry for `CCc1nn(C2CCCCC2)c2cc(C3(C#N)CCC(C(=O)O)CC3)ccc12` (stereo not given) is “inactive”.
With `NC(=O)N1C(=O)C(C(=O)c2cc(Cl)cs2)c2cc(F)c(Cl)cc21` (stereo not given), the concentration at half-maximal activity (AC50) is 11 µM (active).
Consider `O=c1c(-c2ccc(O)cc2)coc2cc(O)ccc12`, for which the result was inactive.
For `FC(F)(I)C(F)(F)C(F)(F)C(F)(F)C(F)(F)C(F)(F)I`, the concentration at half-maximal activity (AC50) is 33.4 µM (active).
